# This is a sample that favours compounds with a hit; in the whole collection about 11% have one here.
# RORg inh = ROR gamma (mouse) transcription inhibition; P51450; Drosophila S2 Gal4-RORgamma UAS-luciferase reporter, 20 h; Potency, µM (titrated, usually from 53.6 µM), for the others: at the highest dose activity change, negative = inhibition, most hits filed as inhibitors; actives 5.4% (n = 310,000); also: potency is read from the fitted curve at half-maximal effect; % is scaled to controls: 0 for no effect and ±100 for the full control effect; nearly all actives have a fitted effect of over 60% in size
# Target sequence (P51450 whole entry, looked up, the tested form may be a part): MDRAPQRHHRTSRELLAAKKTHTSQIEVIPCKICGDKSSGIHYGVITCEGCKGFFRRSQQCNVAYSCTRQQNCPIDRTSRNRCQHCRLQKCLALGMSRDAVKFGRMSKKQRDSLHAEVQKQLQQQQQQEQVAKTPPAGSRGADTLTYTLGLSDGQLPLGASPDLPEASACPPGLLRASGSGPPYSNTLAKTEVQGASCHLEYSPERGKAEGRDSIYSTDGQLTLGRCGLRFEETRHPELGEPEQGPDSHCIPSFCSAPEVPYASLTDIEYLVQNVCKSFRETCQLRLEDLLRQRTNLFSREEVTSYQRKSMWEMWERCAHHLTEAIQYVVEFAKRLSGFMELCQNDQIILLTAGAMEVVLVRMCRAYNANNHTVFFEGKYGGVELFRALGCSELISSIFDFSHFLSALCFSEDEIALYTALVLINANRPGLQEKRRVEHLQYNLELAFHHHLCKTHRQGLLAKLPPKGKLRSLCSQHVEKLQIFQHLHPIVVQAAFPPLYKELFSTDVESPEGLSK
#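 Compounds are pin-transferred onto Drosophila Schneider cells expressing a copper-inducible Gal4–ROR gamma transactivation domain fusion. After 1 hr, copper sulfate is added to 700 uM final; luciferase is read 20 hr later.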
# MCF10A rereplic = inducers of DNA re-replication in MCF 10A breast cells. MCF 10A DNA re-replication, Hoechst nuclear intensity, 48 h. actives 2.9% (n = 350,000). Potency, µM (highest dose often 46.1 µM), inactives show top-dose activity, positive = re-replication, usual class: activators; also: potency is read from the fitted curve at half-maximal effect; % of control where 0% means no effect; nearly all actives have a fitted effect of over 50% in size
# SW480 rereplic = induces DNA re-replication in SW480 colon adenocarcinoma cells; AID 624297; actives 1.8% (n = 340,000); SW480 DNA re-replication, Hoechst DNA content imaging, 48 h; Potency, µM (series often up to 46.1 µM), for inactives: top-dose re-replication activation, most hits filed as activators; also: potency is read from the fitted curve at half-maximal effect; % of control where 0% means no effect; nearly all actives have a fitted effect of over 55% in size
#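 Image-based read-out: total Hoechst fluorescence of nuclei (405 nm excitation, 500-530 nm emission), with hits raising the fraction of high-intensity nuclei. SW480 colon cells incubated 48 hr with compounds at 37 C.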
# IL1B secr inh = inflammasome signaling inhibition, IL-1 beta readout; AID 743279; THP-1 LPS/ATP IL-1B secretion, AlphaLISA, 16 h; stronger effect = lower value; activity change, % at 57.5 µM; actives 4.7% (n = 360,000); in the data active = activity change below about -50%; inconclusive = mostly about -30% to -49%; also: % is scaled to controls: 0 for no effect and ±100 for the full control effect
#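 THP-1 cells pretreated 1 hr with compounds (up to 57.5 uM final), then stimulated with LPS (250 ng/mL final) plus ATP (1.25 mM final); secreted IL-1B measured by AlphaLISA after 16 hr, decreased signal indicating inhibition.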
# Gal4-VP16 FLuc = inhibits Gal4-VP16 luciferase reporter, ROR gamma counter-screen | Drosophila S2 Gal4-VP16 UAS-luciferase, luminescence, 20 h | Potency, µM (doses to about 53.6 µM), inactives show top-dose activity, negative = inhibition, most hits filed as inhibitors | actives 3.5% (n = 310,000) | AID 2546;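 also: Gal4-VP16 expression switched on by copper sulfate through the metallothionein promoter; potency is read from the fitted curve at half-maximal effect; % is scaled to controls: 0 for no effect and ±100 for the full control effect; nearly all actives have a fitted effect of over 50% in size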
# An asterisk follows results filed as active; ? = inconclusive; nt = no result shown; [ ] = dose if it differs, or a comment. Unless noted, calls follow the shape of the dose curve; as a rule, active = well fitted curve in the direction sought with a large enough effect; inconclusive = small, poorly fitted or top-dose-only effect, or another doubt; inactive = no such curve, though single readings can be large; an effect the other way counts as inactive or inconclusive.
SMILES,RORg inh,MCF10A rereplic,SW480 rereplic,IL1B secr inh,Gal4-VP16 FLuc
C[C@@H](NC(=O)c1nc[nH]c1C(=O)N[C@@H](Cc1ccccc1)C(=O)OCc1ccccc1)c1ccccc1,5.6µM*,?,7%,46,7.1µM*
C[C@H](CO)N1C[C@H](C)[C@@H](CN(C)Cc2ccc(Oc3ccccc3)cc2)Oc2c(NC(=O)C3CC3)cccc2C1=O,nt,?,?,-75*,nt
NC(=O)CCCCC1CCSS1 (stereo not given),0%[10 µM],7%,-4%,nt,8%
CCOC(=O)C1(CC2CC2)CCN(Cc2ccc(O)c(Cl)c2)CC1,28%,nt,nt,nt,-1%
COc1cccc(NC(=O)CN(C)C(=O)c2cn(-c3ccccc3)nc2-c2cccs2)c1,nt,26%,-31%,-53*,nt
O=C(NC(c1ccc(F)cc1)c1ccc2ccccc2n1)C1CCN(Cc2ccc(Oc3ccccc3)cc2)CC1 (stereo not given),nt,nt,nt,-75*,nt
CCCS(=O)(=O)c1nc(S(=O)(=O)c2ccc(C)cc2)c(N2CCc3ccccc3C2)s1,8.9µM*,-5%,3%,-9,?
CC(C)Oc1ccc(C(=O)Nc2cc(S(=O)(=O)N3CCOCC3)ccc2N2CCOCC2)cc1,nt,?,?,-7,nt
C[C@H]1CN([C@@H](C)CO)C(=O)CCCn2cc(nn2)CO[C@@H]1CN(C)C(=O)CCC(F)(F)F,nt,nt,nt,13,nt
O=C(COC(=O)/C=C/c1ccccc1)NC(=O)NCc1ccccc1,nt,19%,0%,-19,nt
Cc1nc(SC2CCOC2=O)c2c(C)c(C)sc2n1 (stereo not given),11µM*,-8%,-26%,3,16µM*
CCNc1nc2c(c(=O)n(C)c(=O)n2C)n1Cc1ccc(Cl)cc1,?,12%,-2%,17,4.5µM*
CC(C)(C)OC(=O)CNC(=O)c1[nH]cnc1C(=O)NCC(=O)OCc1ccccc1,?,19%,1%,14,6%
CN(C)c1ccc(/C=C2\CCCc3c2nc2ccccc2c3C(=O)O)cc1,33%,18µM*,23%,18,-15%
COc1ccc(Cl)cc1CC1(C)C(=O)Nc2ccc(S(=O)(=O)NC3CCCCC3)cc21 (stereo not given),nt,nt,nt,-9,nt
CCCCN(C(=O)CSc1nnc(-c2ccc(OC)cc2)n1CC)c1c(N)n(Cc2ccccc2)c(=O)[nH]c1=O,17%,-4%,6%,-60*,-10%
O=C1OCCN1C(=O)[C@H]1[C@H](c2ccc(Cl)cc2)C(c2ccc(F)cc2)=NN1c1ccc(Br)cc1,4%[40.7 µM],?,21µM*,-22,-15%[40.7 µM]
Cc1ccccc1NC(=S)NC(C)CCc1ccccc1 (stereo not given),4.5µM*,-2%,6%,-6,3.5µM*
CCCCNC(=O)C(C#N)c1nc2ccccc2nc1N1CCN(Cc2ccc3c(c2)OCO3)CC1 (stereo not given),nt,?,1%,0,nt
COc1ccc(CNC(=O)Cc2csc(Nc3nc(=S)[nH]c4ccccc34)n2)cc1,1.8µM*,3%,-7%,21,13µM*
O=C(Nc1cccc(C(=O)Nc2cccc(Br)c2)c1)c1ccccc1,?,?,-12%,-1,13%
O=C(Nc1ccc(NC(=O)C2CC2)cn1)c1ccccc1,13µM*,-1%,-13%,-2,0.1µM*
NC(=O)N1CCN(CCCN2c3ccccc3Sc3cc(Cl)ccc32)CC1,nt,nt,nt,-28,nt
CCCCc1ccc(NC(=S)NCCO)cc1,?,8%,0%,19,6%
CC(C)Cc1ccc(C(=O)Nc2ccc(Cc3ccncc3)cc2)o1,?,9%,1%,-91*,-12%
SMILES,RORg inh,MCF10A rereplic,SW480 rereplic,IL1B secr inh,Gal4-VP16 FLuc
S=c1nc2ccccc2c2nc(-c3ccccc3)[nH]n12,0.089µM*,14%,-1%,26,0.35µM*
CCCC(=O)N1CCCC1(C)C(=O)NCc1ccc(SC)cc1 (stereo not given),nt,nt,nt,8,nt
Cc1cc(Cl)cc(C)c1OCCCCCn1ccnc1,?,?,?,-91*,18µM*
CC(C)(C)c1ccc(O)c(O)c1,?,?,?,-81*,?
COCCNC(=O)CN(C(=O)CCC(=O)Nc1ccccn1)c1cc(C)ccc1C,4%,?,14%,1,-1%
COc1cccc(CNC(=S)Nc2cc(C)cc(C)c2)c1,4.5µM*,0%,-2%,9,-16%[10 µM]
COc1ccc(NC(=O)C2CCC(C(C)(C)C)CC2)cc1S(=O)(=O)N1CCOCC1 (stereo not given),nt,18%,0%,35,nt
COc1c2c(cc(O)c1C(C)=O)OC(C)(C)C=C2,nt,-40%,9%,-13,nt
COC(=O)CSc1n[nH]c(-c2cccnc2)n1,12%,-16%,-11%,18,3%
CC(C)Cc1ccc(CN2CCCC(NC(=O)c3cccc(-n4cnnc4)c3)C2)cc1 (stereo not given),?,?,-3%,-51*,-12%
Cc1ccc(NC2CC(=O)N(CCc3ccccc3)C2=O)cc1 (stereo not given),4µM*,-4%,-14%,-2,-11%
COc1ccc(OCC(=O)Nn2c(-c3ccc(OC)cc3)nc3ccccc3c2=O)cc1,?,15%,4%,6,10µM*
CS(=O)(=O)c1ccc(C(=O)OCC(=O)NCc2cccs2)cc1[N+](=O)[O-],nt,4.1µM*,9.2µM*,-97*,nt
C[C@H](NC(=O)c1nc[nH]c1C(=O)N[C@@H](Cc1ccccc1)C(=O)OCc1ccccc1)c1ccccc1,4.5µM*,?,6%,16,7.9µM*
COc1cc(/C=N/NC(=O)c2csc3c2CCCC3)cc(OC)c1O,9%,3%,-8%,-7,0%
Cc1ccc(C(=O)Nc2nnc(C3CCCCC3)s2)o1,-13%,-15%,-1%,-19,-16%
CC(C)C(=O)Nc1cccc(S(=O)(=O)NC2=NCCC2)c1,nt,nt,nt,0,nt
Cc1cc(C)c2sc(NC(=O)c3ccc([N+](=O)[O-])o3)nc2c1,5µM*,21µM*,?,?,10µM*
Cc1cc(S(=O)(=O)Nc2ccc3cn[nH]c3c2)c(C)cc1Cl,31%,-2%,5%,16,-10%
CCN(CC)CCCNC(=O)c1sc2nc(-c3ccc(F)cc3)cn2c1C,-19%,23µM*,?,-20,7%
CC(=O)c1cccc(NC(=O)c2cc3ccccn3n2)c1,8.9µM*,-9%,-1%,-19,?
Cc1sc2nc(C(C)C)nc(SCC(=O)N3c4ccccc4CC3C)c2c1C (stereo not given),8.9µM*,?,-3%,25,18µM*

# Bioassay records from PubChem BioAssay.
